Results on 1 sequence are retold here after PMC7862700, “An all-to-all approach to the identification of sequence-specific readers for epigenetic DNA modifications on cytosine”.

Holding throughout (test): DAPPL (digital affinity profiling via proximity ligation, sequencing); 10 mM Tris-HCl pH 7.5, 50 mM NaCl, 1 mM DTT, 4% glycerol, room temperature, 30 min; GST-TFs on glutathione beads, 16-mer random dsDNA library, 0.1% formaldehyde crosslink after washing; high values mean tight binding
Holding throughout (settings): protein: recombinant; tags: N-terminal GST; dsDNA, one strand shown

One assay addresses T1, FLI1 (Homo sapiens, UniProt Q01543 1-452).
T1 sequence: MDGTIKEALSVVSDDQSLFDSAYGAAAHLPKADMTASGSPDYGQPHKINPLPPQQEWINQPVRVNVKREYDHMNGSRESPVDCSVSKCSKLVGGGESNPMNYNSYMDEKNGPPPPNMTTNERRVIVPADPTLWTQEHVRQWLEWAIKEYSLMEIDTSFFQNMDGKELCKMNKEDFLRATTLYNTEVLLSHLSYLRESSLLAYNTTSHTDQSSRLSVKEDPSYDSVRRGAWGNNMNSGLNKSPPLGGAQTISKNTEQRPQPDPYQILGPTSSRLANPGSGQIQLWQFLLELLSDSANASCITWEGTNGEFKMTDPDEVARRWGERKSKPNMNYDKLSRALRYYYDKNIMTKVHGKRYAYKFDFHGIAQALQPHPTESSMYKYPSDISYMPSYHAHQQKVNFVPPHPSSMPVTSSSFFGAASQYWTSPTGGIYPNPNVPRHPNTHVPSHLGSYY
The procedure, abridged: (§1)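 After expression in yeast as GST fusions, human transcription factors were bound to glutathione beads, DNA-barcoded and mixed with a tag-only sample. The pools were incubated with 200 nmole of a 16-mer random double-stranded DNA library in Tris/NaCl/DTT/glycerol buffer (30 min, room temperature), washed and crosslinked with 0.1% formaldehyde. Proximity ligation with BsaI/T4 ligase ran for 1 h at 37 °C, before PCR amplification and sequencing on an Illumina NextSeq500. Binding signal is a hexamer's read frequency for a factor divided by its frequency for the tag-only sample.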

The next assay concerns the target T2, ELK1 (Homo sapiens, UniProt P19419 1-428).
T2 sequence: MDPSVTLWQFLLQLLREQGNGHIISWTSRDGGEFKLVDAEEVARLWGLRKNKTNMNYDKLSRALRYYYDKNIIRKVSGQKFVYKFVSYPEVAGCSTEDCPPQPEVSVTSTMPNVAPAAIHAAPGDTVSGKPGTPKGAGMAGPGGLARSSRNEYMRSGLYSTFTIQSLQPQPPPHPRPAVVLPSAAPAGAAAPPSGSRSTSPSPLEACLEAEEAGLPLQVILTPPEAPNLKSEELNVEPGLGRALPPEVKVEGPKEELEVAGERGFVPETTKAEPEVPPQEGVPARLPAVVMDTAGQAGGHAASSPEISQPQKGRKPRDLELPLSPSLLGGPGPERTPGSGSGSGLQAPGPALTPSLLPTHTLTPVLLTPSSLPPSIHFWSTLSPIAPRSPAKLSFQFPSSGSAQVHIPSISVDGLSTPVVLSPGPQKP
The procedure, abridged:
as §1

A further assay addresses T3, GABPA (Homo sapiens, UniProt Q06546 1-454).
T3 sequence: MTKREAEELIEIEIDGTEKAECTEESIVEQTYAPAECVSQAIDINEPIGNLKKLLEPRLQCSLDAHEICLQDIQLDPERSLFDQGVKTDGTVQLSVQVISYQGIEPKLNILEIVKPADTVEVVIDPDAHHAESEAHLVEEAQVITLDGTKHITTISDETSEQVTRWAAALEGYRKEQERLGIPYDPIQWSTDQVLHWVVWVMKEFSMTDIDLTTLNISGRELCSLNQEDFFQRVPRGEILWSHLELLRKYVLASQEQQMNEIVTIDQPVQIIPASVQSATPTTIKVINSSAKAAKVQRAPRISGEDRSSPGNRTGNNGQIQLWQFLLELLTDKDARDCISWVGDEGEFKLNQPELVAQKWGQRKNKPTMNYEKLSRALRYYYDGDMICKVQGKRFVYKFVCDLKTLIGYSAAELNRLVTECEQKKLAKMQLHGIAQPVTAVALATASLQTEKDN
The procedure, abridged: as §1

For another assay, the target named is T4, ERG (Homo sapiens, UniProt P11308 1-479).
T4 sequence: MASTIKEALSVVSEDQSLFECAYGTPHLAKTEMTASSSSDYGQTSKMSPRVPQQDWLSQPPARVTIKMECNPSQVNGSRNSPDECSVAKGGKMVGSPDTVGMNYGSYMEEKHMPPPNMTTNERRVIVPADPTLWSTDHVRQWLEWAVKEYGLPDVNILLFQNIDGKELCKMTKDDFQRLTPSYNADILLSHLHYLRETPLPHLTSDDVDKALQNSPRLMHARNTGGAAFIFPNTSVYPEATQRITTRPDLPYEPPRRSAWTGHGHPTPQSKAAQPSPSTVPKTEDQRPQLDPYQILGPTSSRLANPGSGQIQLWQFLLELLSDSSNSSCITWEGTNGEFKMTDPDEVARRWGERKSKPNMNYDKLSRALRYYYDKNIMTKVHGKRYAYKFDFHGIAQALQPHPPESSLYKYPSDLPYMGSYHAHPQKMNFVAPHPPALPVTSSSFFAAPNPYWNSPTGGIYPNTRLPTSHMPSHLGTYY
The procedure, abridged: as §1

A further assay deals with ELF1 (Homo sapiens, UniProt P32519 1-619). Put shortly: as §1
Chain of ELF1 (P32519 whole entry): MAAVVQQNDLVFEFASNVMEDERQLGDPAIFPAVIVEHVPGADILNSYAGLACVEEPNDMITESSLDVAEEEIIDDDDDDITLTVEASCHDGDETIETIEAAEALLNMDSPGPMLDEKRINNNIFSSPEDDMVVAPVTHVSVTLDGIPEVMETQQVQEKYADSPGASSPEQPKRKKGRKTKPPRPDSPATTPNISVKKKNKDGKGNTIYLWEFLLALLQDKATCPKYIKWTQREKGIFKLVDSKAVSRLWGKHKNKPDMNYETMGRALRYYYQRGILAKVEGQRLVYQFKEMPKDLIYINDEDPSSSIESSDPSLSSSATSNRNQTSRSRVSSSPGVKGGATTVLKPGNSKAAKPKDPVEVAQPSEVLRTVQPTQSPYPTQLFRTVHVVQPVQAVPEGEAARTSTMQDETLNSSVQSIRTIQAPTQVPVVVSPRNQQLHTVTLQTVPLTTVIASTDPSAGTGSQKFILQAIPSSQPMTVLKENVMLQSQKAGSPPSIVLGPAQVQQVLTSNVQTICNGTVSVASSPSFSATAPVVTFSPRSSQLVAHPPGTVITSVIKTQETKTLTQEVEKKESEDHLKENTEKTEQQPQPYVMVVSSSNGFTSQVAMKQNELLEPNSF
A further assay deals with T5, EHF (Homo sapiens, UniProt Q9NZC4 1-300).
T5 sequence: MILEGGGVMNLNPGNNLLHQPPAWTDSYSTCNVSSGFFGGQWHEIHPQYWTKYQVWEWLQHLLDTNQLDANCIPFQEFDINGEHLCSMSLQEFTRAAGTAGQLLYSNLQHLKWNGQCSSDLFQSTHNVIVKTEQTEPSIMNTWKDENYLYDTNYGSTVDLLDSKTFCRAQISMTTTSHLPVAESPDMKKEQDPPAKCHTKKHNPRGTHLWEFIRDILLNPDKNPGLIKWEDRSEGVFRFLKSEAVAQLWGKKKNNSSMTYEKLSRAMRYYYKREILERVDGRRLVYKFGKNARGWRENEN
Put shortly:
as §1

In a further assay the target is SPI1 (Homo sapiens, UniProt P17947 1-270). The procedure, abridged:
as §1

For a further assay, the target named is SPIB (Homo sapiens, UniProt Q01892 1-262). Put shortly:
as §1

A further assay addresses T6, ELK3 (Homo sapiens, UniProt P41970 1-407).
T6 sequence: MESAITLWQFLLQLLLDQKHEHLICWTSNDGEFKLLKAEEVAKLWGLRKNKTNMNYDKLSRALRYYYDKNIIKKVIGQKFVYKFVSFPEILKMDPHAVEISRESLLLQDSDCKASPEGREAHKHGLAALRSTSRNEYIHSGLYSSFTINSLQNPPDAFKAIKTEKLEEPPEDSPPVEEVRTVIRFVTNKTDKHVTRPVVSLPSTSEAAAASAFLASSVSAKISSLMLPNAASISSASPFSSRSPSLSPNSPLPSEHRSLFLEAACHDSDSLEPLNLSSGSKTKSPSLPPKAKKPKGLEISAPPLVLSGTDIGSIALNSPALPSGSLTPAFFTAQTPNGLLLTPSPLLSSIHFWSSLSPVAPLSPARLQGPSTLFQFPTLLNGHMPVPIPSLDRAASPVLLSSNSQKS
Put shortly: as §1

In another assay the target is T7, FEV (Homo sapiens, UniProt Q99581 1-238).
T7 sequence: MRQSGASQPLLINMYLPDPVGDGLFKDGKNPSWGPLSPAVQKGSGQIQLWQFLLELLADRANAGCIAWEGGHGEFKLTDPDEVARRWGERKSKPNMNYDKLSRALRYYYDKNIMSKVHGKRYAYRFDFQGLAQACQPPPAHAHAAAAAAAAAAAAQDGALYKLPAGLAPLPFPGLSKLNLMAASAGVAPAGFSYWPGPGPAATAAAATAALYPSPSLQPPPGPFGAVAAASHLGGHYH
The procedure, abridged: as §1

The next assay concerns the target ETV5 (Homo sapiens, UniProt P41161 1-510). The procedure, abridged:
as §1

The target of the next assay is T8, SPIC (Homo sapiens, UniProt Q8N5J4 1-248).
T8 sequence: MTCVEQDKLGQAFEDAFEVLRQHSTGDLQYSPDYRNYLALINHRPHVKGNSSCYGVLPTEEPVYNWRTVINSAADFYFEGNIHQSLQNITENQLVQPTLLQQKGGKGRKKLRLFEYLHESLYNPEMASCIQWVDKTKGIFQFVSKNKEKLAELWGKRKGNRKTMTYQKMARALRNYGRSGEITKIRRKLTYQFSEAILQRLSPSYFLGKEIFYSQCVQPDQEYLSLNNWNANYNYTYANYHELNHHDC
Put shortly:
as §1

The next assay addresses ELF4 (Homo sapiens, UniProt Q99607 1-663). The procedure, abridged:
as §1

A further assay addresses ETV1 (Homo sapiens, UniProt P50549 1-477). The procedure, abridged:
as §1

The next assay has as its target T9, ERF (Homo sapiens, UniProt P50548 1-548).
T9 sequence: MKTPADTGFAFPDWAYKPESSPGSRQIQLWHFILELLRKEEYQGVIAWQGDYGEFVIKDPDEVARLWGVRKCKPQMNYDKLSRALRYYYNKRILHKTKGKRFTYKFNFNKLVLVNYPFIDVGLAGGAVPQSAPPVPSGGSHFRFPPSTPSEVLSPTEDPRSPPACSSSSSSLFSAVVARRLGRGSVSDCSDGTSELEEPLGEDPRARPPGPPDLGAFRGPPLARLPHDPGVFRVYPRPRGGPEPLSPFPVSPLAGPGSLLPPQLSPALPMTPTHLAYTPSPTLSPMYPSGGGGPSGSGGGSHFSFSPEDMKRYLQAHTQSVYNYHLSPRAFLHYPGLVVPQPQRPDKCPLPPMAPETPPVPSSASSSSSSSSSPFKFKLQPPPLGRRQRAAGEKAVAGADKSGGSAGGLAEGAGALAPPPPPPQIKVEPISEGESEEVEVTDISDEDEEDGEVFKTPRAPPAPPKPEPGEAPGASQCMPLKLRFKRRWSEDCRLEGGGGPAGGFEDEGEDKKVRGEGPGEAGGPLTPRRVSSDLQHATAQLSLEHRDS
Put shortly: as §1

The target in the next assay is T10, ETV3L (Homo sapiens, UniProt Q6ZN32 1-361).
T10 sequence: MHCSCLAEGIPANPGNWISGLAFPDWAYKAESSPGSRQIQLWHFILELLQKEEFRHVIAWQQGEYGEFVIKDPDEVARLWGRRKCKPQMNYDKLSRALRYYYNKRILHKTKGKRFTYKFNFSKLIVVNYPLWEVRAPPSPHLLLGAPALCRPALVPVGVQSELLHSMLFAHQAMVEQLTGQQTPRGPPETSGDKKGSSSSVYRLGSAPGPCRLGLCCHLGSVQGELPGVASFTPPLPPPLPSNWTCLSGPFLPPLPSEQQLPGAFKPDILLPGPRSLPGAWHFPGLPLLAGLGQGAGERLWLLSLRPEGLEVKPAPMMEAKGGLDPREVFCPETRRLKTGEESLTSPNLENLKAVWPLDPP
Put shortly:
as §1

The next assay deals with T11, ETS2 (Homo sapiens, UniProt P15036 1-469).
T11 sequence: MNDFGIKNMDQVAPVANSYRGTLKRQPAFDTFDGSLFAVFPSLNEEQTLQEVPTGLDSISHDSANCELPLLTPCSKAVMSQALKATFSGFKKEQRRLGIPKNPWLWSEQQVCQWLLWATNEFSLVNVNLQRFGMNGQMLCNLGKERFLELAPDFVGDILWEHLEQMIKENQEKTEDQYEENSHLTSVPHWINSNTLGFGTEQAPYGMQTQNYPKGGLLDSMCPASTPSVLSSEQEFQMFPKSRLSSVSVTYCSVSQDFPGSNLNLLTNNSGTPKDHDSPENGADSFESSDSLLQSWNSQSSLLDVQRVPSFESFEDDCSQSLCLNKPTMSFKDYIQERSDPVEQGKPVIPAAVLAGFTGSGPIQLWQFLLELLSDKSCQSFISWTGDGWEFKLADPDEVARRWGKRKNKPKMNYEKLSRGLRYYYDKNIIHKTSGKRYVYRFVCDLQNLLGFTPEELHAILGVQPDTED
Put shortly: as §1

The target in another assay is T12, ETV3 (Homo sapiens, UniProt P41162-2 1-143).
T12 sequence: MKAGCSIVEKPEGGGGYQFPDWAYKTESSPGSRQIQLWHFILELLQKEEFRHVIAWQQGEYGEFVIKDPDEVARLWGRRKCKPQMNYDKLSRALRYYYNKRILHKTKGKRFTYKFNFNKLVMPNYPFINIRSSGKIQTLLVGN
Put shortly:
as §1

In another assay the target is ETV6 (Homo sapiens, UniProt P41212 1-452). The procedure, abridged: as §1
Chain of ETV6 (P41212 whole entry): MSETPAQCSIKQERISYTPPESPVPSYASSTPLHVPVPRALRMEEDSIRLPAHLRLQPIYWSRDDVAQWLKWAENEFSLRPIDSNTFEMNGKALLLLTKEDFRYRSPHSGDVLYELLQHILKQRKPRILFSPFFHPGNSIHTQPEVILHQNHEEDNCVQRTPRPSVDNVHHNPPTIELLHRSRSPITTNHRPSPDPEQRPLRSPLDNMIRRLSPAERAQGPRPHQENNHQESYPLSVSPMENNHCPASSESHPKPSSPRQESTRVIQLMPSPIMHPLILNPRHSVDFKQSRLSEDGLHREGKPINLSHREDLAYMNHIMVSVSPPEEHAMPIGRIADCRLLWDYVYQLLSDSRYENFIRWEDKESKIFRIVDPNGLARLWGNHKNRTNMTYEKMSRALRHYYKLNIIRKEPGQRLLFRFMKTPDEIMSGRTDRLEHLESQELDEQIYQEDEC

Chain of ETV5 (P41161 whole entry): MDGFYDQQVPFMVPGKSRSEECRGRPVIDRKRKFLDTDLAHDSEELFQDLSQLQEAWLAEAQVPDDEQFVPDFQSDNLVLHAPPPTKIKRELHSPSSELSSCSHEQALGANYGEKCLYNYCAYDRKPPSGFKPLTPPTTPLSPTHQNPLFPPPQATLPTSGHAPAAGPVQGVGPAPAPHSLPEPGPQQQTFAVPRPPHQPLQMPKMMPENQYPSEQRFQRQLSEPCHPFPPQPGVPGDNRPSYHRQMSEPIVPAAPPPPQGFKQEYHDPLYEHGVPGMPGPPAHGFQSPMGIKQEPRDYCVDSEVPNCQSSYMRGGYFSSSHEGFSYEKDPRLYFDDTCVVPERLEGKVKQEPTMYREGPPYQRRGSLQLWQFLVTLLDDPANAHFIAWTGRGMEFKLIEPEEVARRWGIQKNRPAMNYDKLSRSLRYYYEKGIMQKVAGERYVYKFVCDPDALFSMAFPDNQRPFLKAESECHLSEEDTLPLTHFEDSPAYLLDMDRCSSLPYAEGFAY
Chain of ELF4 (Q99607 whole entry): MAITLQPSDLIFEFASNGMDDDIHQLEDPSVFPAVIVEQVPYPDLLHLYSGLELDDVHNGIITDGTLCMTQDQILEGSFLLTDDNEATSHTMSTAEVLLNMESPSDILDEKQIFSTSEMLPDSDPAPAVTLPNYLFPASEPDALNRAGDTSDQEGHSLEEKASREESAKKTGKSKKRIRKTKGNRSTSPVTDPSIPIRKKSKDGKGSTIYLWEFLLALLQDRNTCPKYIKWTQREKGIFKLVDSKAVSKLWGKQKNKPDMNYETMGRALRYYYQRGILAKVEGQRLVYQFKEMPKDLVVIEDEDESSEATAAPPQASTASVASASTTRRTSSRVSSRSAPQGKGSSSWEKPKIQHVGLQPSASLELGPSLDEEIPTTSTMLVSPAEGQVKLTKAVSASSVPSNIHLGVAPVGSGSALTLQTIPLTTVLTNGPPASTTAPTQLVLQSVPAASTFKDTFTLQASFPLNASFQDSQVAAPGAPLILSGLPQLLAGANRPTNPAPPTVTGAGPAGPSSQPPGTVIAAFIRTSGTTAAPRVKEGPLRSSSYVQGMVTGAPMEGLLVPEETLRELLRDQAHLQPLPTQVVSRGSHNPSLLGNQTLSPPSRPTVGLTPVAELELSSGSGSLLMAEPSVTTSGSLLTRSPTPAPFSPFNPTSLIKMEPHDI
Chain of SPIB (Q01892 whole entry): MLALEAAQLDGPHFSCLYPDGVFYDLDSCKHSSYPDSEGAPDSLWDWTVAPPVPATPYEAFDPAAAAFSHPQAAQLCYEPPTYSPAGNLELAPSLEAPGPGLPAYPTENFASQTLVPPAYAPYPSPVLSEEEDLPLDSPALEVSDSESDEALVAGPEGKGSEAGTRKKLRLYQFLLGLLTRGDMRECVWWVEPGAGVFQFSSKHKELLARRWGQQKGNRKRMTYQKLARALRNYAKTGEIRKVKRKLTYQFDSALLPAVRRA
Chain of ETV1 (P50549 whole entry): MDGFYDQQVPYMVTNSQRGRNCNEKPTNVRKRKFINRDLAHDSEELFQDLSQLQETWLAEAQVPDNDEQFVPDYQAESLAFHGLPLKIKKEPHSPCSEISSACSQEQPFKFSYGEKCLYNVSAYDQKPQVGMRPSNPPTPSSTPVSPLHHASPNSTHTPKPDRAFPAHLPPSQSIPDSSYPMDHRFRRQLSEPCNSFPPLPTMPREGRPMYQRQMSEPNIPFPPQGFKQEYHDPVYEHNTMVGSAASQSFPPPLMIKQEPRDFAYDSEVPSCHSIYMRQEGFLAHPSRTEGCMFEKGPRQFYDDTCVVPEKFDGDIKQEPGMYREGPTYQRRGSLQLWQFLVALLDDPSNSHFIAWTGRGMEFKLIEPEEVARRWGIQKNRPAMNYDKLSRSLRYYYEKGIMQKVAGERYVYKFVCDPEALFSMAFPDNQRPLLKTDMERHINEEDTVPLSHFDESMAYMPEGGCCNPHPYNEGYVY

With CGATGT, the binding signal with FLI1 was 1.1 fold enrichment (6-mer frequency, TF over GST control); with ELK1 it was 1.07 fold enrichment (6-mer frequency, TF over GST control); in the assay with GABPA, 1.08 fold enrichment (6-mer frequency, TF over GST control); with ERG, 1.08 fold enrichment (6-mer frequency, TF over GST control); with ELF1 it was 1.03 fold enrichment (6-mer frequency, TF over GST control); in the assay with EHF it was 1.11 fold enrichment (6-mer frequency, TF over GST control). Further, the binding signal with SPI1 is 1.15 fold enrichment (6-mer frequency, TF over GST control); in the assay with SPIB it was 1.08 fold enrichment (6-mer frequency, TF over GST control); in the assay with ELK3 it was 1.04 fold enrichment (6-mer frequency, TF over GST control); in the assay with FEV it was 1.06 fold enrichment (6-mer frequency, TF over GST control); in the assay with ETV5 it was 1.1 fold enrichment (6-mer frequency, TF over GST control); with SPIC it was 1.07 fold enrichment (6-mer frequency, TF over GST control). Also, the binding signal in the assay with ELF4 was 1.04 fold enrichment (6-mer frequency, TF over GST control); in the assay with ETV1, 1.1 fold enrichment (6-mer frequency, TF over GST control); with ERF it was 1.16 fold enrichment (6-mer frequency, TF over GST control); in the assay with ETV3L it was 1.09 fold enrichment (6-mer frequency, TF over GST control); with ETS2, 1.12 fold enrichment (6-mer frequency, TF over GST control); in the assay with ETV3 it was 1.19 fold enrichment (6-mer frequency, TF over GST control). For the same sequence, the binding signal with ETV6 was 1.03 fold enrichment (6-mer frequency, TF over GST control).
